CHO-K1 Ca antag – counter-screen for M1 antagonists: effect in parental CHO-K1 cells; ATP-induced calcium, Fluo-8 fluorescence; inhibition, % at 3 µM; 360,000 tested, 0.6% active; AID 602250;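 active = inhibition above a per-plate cutoff, the plate's mean sample inhibition plus 3 SD, cut at about 24% in these data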;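 also: 0% = DMSO plus EC80 ATP and 100% = DMSO alone without ATP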
M1 antag – human CHRM1 antagonism. P11229. CHO-K1 hM1, Fluo-8 calcium fluorescence, ACh EC80 antagonist. inhibition, % at 3 µM. 360,000 tested, 1.3% active. AID 588852;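 active = percent inhibition above its own plate's cutoff, namely the mean of that plate's compound wells plus 3 SD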;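 also: peak over basal fluorescence ratio during 140 s after agonist addition; 0% = ACh EC80 plus DMSO and 100% = DMSO alone without agonist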
Target sequence (P11229 whole entry, looked up): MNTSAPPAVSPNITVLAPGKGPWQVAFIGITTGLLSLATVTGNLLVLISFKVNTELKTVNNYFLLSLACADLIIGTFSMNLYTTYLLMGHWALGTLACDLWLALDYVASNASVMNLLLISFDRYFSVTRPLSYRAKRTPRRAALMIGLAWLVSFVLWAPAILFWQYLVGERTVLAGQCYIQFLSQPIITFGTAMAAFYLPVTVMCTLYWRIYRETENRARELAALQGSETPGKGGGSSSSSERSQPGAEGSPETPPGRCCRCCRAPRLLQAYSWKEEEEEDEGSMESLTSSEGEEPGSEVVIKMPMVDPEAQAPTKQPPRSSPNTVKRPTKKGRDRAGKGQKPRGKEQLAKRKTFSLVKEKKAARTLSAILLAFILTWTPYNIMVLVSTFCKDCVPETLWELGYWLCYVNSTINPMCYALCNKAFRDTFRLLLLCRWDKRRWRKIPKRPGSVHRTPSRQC
M1 ag parental – M1 agonist counterscreen hit in parental CHO-K1 cells; 360,000 tested, 0.48% active; activation, % at 3 µM; Fluo-8 calcium fluorescence; scaled to maximal ATP response, vehicle zero; AID 602248; in the data active = activation above about 15%;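 also: untransfected CHO-K1 host cells lacking M1 receptor as counterscreen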
CHRM1 PAM – potentiates human M1 receptor response to acetylcholine; P11229; 360,000 tested, 0.088% active; CHO-K1 hM1, Fluo-8 calcium fluorescence, ACh EC20; 0% = ACh EC20, 100% = maximal ACh; activation, % at 3 µM; AID 588819; in the data active = activation above about 19%, passing the limit was not always enough
CHO-K1 Ca PAM – M1 PAM counterscreen hit in parental CHO-K1 cells. AID 602247. 360,000 tested, 0.02% active. ATP EC20, Fluo-8 calcium fluorescence; 0% at ATP EC20, 100% at ATP max. activation, % at 3 µM;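 active = activation above the run cutoff, the mean activation of all test compounds plus 3 SD, cut at about 40% in these data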;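 also: peak over basal fluorescence ratio in a 140 s read after ATP addition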
CHRM1 agonist – activates human CHRM1 receptor. activation, % at 3 µM. AID 588814. P11229. CHO-K1 hM1, Fluo-8 calcium fluorescence, agonist mode; 0% DMSO, 100% acetylcholine EC100. 360,000 tested, 0.33% active;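 active = activation above the run's mean compound activation plus 3 SD, cut at about 16% in these data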;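 also: peak over basal fluorescence ratio within a 140 s kinetic read after compound addition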
* hit, by the source's call; ! = not active in a repeat. Most compounds without a hit are left out; they make up all but 2.3% or so of the library.

COc1ccccc1-n1c(-c2ccccc2Br)nc2ccccc2c1=O was read as CHO-K1 Ca antag 4.3, M1 antag -0.2, M1 ag parental 0.5, CHRM1 PAM 3.0, CHO-K1 Ca PAM -11.7 and CHRM1 agonist -3.2.
Screening CCSC(=O)N1CCCCCC1 returned CHO-K1 Ca antag -9.3, M1 antag 1.8, M1 ag parental -0.8, CHRM1 PAM 3.8, CHO-K1 Ca PAM 13.5 and CHRM1 agonist 0.1.
Cc1ccc2c(c1)C1C[N+](C)(CC(=O)c3ccc(Cl)cc3Cl)CCC1N2C(=O)c1ccc(F)cc1 (stereo not given) was read as CHO-K1 Ca antag -13.3, M1 antag 34.0*, M1 ag parental 3.0, CHRM1 PAM -18.5, CHO-K1 Ca PAM -14.7 and CHRM1 agonist -5.6.
`Cc1ccc(CN2C3CCCC2CC(NC(=O)Nc2cccc(F)c2)C3)cc1` (stereo not given) gave CHO-K1 Ca antag -6.2, M1 antag 37.7*, M1 ag parental 6.8, CHRM1 PAM -18.2, CHO-K1 Ca PAM 10.4 and CHRM1 agonist -5.1.
Clc1cccc(N2CCNCC2)c1 was read as CHO-K1 Ca antag 26.4*, M1 antag -4.7, M1 ag parental 0.0, CHRM1 PAM -6.1, CHO-K1 Ca PAM -7.8 and CHRM1 agonist -2.7.
For S=C1CN=C(c2ccccc2)c2cc(Cl)ccc2N1 the results were CHO-K1 Ca antag -0.7, M1 antag -3.7, M1 ag parental -0.3, CHRM1 PAM 6.9, CHO-K1 Ca PAM 3.9 and CHRM1 agonist 46.0*.
Screening Cn1c(N)c(C(=O)COC(=O)Cc2ccccc2)c(=O)n(C)c1=O returned CHO-K1 Ca antag 7.2, M1 antag -2.3, M1 ag parental -0.3, CHRM1 PAM -4.7, CHO-K1 Ca PAM -13.1 and CHRM1 agonist -1.1.
Screening C#CC1(O)CCC2C3CCC4=CC(=O)CCC4=C3C=CC21C (stereo not given) returned CHO-K1 Ca antag 3.4, M1 antag 13.4, M1 ag parental 16.0*, CHRM1 PAM -15.2, CHO-K1 Ca PAM -12.4 and CHRM1 agonist 5.0.
Screening Cc1cc(C)c2c(ccc3cccc[n+]32)c1 returned CHO-K1 Ca antag -1.0, M1 antag -3.7, M1 ag parental 0.2, CHRM1 PAM -0.2, CHO-K1 Ca PAM -3.6 and CHRM1 agonist -7.1.
Oc1c(Br)cc(Br)cc1CN1CCN(Cc2ccccc2)CC1 was read as CHO-K1 Ca antag -6.7, M1 antag 15.6, M1 ag parental 0.5, CHRM1 PAM -10.9, CHO-K1 Ca PAM 20.9 and CHRM1 agonist -5.7.
Screening CCCCCCCSc1cc(OC)c(CCNC)cc1OC returned CHO-K1 Ca antag -11.7, M1 antag 7.3, M1 ag parental 4.6, CHRM1 PAM 1.4, CHO-K1 Ca PAM 22.9 and CHRM1 agonist -0.8.
For C[N+](C)(N)CCOC(=O)C(O)(c1ccccc1)C1CCCCC1 (stereo not given) the results were CHO-K1 Ca antag -7.5, M1 antag 100.4*, M1 ag parental 0.3, CHRM1 PAM -25.9, CHO-K1 Ca PAM 2.4 and CHRM1 agonist -8.5.
`CCN(CC)P(=O)(c1n(CC)cc[n+]1CC)N(CC)CC` gave CHO-K1 Ca antag 32.4*, M1 antag 0.3, M1 ag parental -0.8, CHRM1 PAM 5.4, CHO-K1 Ca PAM -15.7 and CHRM1 agonist -2.0.
c1ccc2c(c1)[nH]c1cnccc12 was read as CHO-K1 Ca antag 25.4*, M1 antag -20.8, M1 ag parental 0.6, CHRM1 PAM -0.9, CHO-K1 Ca PAM -13.0 and CHRM1 agonist -5.0.
For Brc1ccc2[nH]cc(/C=N/N3CCCCC3)c2c1 the results were CHO-K1 Ca antag 1.3, M1 antag 7.3, M1 ag parental 0.9, CHRM1 PAM -5.0, CHO-K1 Ca PAM 8.1 and CHRM1 agonist 32.1*.
Screening C#C[C@]1(O)CCC2C3C(CC[C@@]21C)[C@@]1(C)CC[C@@H](O)CC1=C[C@H]3O (stereo not given in full) returned CHO-K1 Ca antag 0.5, M1 antag -5.7, M1 ag parental 0.9, CHRM1 PAM 4.2, CHO-K1 Ca PAM 15.6 and CHRM1 agonist 1.2.
Screening COc1ccc(N2C(=O)C(=O)N(c3ccc(OC)cc3)P2(=O)N(CCCl)CCCl)cc1 returned CHO-K1 Ca antag 4.2, M1 antag 0.5, M1 ag parental 0.3, CHRM1 PAM 3.2, CHO-K1 Ca PAM 1.9 and CHRM1 agonist 1.3.
Screening CCOP(=O)(OCC)C(NC(=O)c1ccccc1)C(Cl)(Cl)Cl (stereo not given) returned CHO-K1 Ca antag 24.1*, M1 antag -4.2, M1 ag parental 0.2, CHRM1 PAM 3.8, CHO-K1 Ca PAM -13.6 and CHRM1 agonist -5.8.
Screening CCC(C)N1C(=O)NC(=O)C2(Cc3c(ccc4ccccc34)N(C)C2)C1=O (stereo not given) returned CHO-K1 Ca antag 2.5, M1 antag 44.0*, M1 ag parental 4.5, CHRM1 PAM -15.0, CHO-K1 Ca PAM 12.5 and CHRM1 agonist 2.8.
For COc1ccccc1C1CC2CCC(C1OC(C)=O)N2Cc1ccccc1 (stereo not given) the results were CHO-K1 Ca antag 10.7, M1 antag -23.3, M1 ag parental -0.3, CHRM1 PAM 1.8, CHO-K1 Ca PAM 11.2 and CHRM1 agonist -6.8.
For O=C(O)C1CN2CCC1CC2 (stereo not given) the results were CHO-K1 Ca antag 0.3, M1 antag 4.1, M1 ag parental 0.2, CHRM1 PAM -6.3, CHO-K1 Ca PAM 6.8 and CHRM1 agonist 25.3*.
Cc1nn(Cc2ccccc2Cl)c(Cl)c1C(=O)O was read as CHO-K1 Ca antag -10.3, M1 antag 35.7*, M1 ag parental 0.1, CHRM1 PAM 2.3, CHO-K1 Ca PAM 5.7 and CHRM1 agonist -3.9.
CN1CC(C(=O)c2cccs2)C(c2ccc(Cl)cc2)C1 (stereo not given) was read as CHO-K1 Ca antag 7.0, M1 antag -0.7, M1 ag parental 20.6*, CHRM1 PAM -4.7, CHO-K1 Ca PAM 13.4 and CHRM1 agonist -7.1.
`O=C(Nc1ccccc1F)OC1CN2CCC1CC2` (stereo not given) gave CHO-K1 Ca antag -2.8, M1 antag 23.8, M1 ag parental 0.4, CHRM1 PAM -16.3, CHO-K1 Ca PAM 15.9 and CHRM1 agonist -7.3.
For O=c1c([N+](=O)[O-])cn(O)cc1[N+](=O)[O-] the results were CHO-K1 Ca antag -9.2, M1 antag -8.0, M1 ag parental 0.6, CHRM1 PAM 2.6, CHO-K1 Ca PAM 5.1 and CHRM1 agonist -2.2.
For CN(C)[C@@H]1C(=O)C(C(N)=O)=C(O)[C@@]2(O)C(=O)C3=C(O)c4c(O)cccc4[C@@](C)(O)C3[C@H](O)C12 (stereo not given in full) the results were CHO-K1 Ca antag 27.5*!, M1 antag 64.6, M1 ag parental 4.1, CHRM1 PAM -27.1, CHO-K1 Ca PAM -6.7 and CHRM1 agonist -0.3.
`Cc1ccc2c(c1)C1CN(C)CCC1N2C(=O)c1cccs1` (stereo not given) gave CHO-K1 Ca antag -2.3, M1 antag -12.5, M1 ag parental 0.5, CHRM1 PAM 4.9, CHO-K1 Ca PAM 17.0 and CHRM1 agonist -6.7.

From PubChem
